Compound activity from PubChem.
Sampled rows, rich in hits. Any-hit rate of the full collection: about 3.1%.
Bim-Mcl-1 = human Bim-Mcl-1 interaction inhibition; Bead-based flow cytometry, Bim peptide-Mcl-1 binding; hit rate 0.1% among 190,000; inhibition, % at 10 µM; Q07820; in the data active = inhibition above about 40%;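 also: 0% = no compound tracer wells and 100% = peptide blocker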
14-3-3 Bad inh = disrupts binding of bovine 14-3-3 zeta to phospho-Bad peptide | P63103 | TR-FRET 14-3-3zeta/Dy647-pBad peptide displacement, 1 h | inhibition, % at 21.7 µM | hit rate 0.71% among 220,000 | AID 781;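 active = inhibition above about 70%, limit read from the data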;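 also: 0% = full 14-3-3 plus peptide FRET controls and 100% = background without 14-3-3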
Target sequence (P63103 whole entry, looked up): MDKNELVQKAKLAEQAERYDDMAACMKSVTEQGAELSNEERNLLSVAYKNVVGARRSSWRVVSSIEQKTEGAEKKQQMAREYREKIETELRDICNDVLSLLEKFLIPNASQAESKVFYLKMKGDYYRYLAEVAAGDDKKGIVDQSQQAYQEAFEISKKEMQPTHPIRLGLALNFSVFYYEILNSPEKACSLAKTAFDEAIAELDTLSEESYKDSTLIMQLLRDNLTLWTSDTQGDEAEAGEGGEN
Mcl1-Bid inh = disrupts binding of human Mcl-1 to Bid peptide; inhibition, % at 21.7 µM; hit rate 0.97% among 220,000; TR-FRET Mcl-1/Bid-Dy647 peptide binding, 1536-well; Q07820;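 active = compounds that cut the binding signal by more than half at the single screening dose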;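 also: His-tagged Mcl-1 with europium anti-His antibody binding Bid BH3 peptide; 0% = Mcl-1 plus peptide wells and 100% = peptide-only wells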
p47phox inh = p47phox (human) inhibition. hit rate 0.53% among 220,000. AID 1274. inhibition, % at 24.7 µM. P14598. p47phox/p22phox peptide binding, fluorescence polarization, 2 h;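 active = inhibition above about 30%, limit read from the data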;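 also: 0% = p47phox with labelled peptide and 100% = labelled peptide alone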
Target sequence (P14598 whole entry, looked up): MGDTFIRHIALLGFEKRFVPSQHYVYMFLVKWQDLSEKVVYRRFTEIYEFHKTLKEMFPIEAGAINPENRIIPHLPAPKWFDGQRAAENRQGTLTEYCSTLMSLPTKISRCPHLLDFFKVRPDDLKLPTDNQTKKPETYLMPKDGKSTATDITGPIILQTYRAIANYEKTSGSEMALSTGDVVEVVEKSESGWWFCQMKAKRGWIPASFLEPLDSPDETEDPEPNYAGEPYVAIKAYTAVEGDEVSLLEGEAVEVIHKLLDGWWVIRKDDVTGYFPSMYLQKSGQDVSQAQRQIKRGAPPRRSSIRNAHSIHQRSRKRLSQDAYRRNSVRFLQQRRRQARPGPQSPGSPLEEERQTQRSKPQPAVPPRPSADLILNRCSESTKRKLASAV
Mcl1-Noxa inh = Mcl-1/Noxa interaction inhibition. hit rate 1.5% among 220,000. TR-FRET Mcl-1/Noxa peptide binding, 2 h. inhibition, % at 21.7 µM;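 active = compounds that cut the protein-peptide binding signal by more than 50% relative to plate controls in a single-dose test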;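 also: His-tagged Mcl-1 with rhodamine Noxa BH3 peptide and terbium anti-His antibody; 0% = Mcl-1 plus Noxa peptide wells and 100% = peptide-only wells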
Active calls of the source: *; nt = not tested or not shown; [ ] = dose if it differs, or a comment.

SMILES	Bim-Mcl-1	14-3-3 Bad inh	Mcl1-Bid inh	p47phox inh	Mcl1-Noxa inh
CC(C)Sc1nc(N)c2c3c(sc2n1)CN(C)CC3	-2.0	8.3	-13.8	-10.3	57.6*
Cn1cc(CN2CCc3sccc3C2)c(-c2ccccc2F)n1	-2.0	-9.8	-13.8	-9.7	22.5
O=C1Nc2ccccc2/C1=C\c1cccn1-c1ccc(OC(F)(F)F)cc1	2.0	-23.7	-29.5	-6.8	2.7
O=C(NNS(=O)(=O)c1ccc(Cl)cc1)c1cnn(-c2ccccc2)c1-n1cccc1	-1.0	-6.4	-15.5	-14.2	5.2
C=CCOc1c2ccc(C(=O)NCc3ccccc3OC)cc2nn1C	0.0	-1.4	63.6*	-1.0	9.9
O=C(O)C(Cc1ccccc1)N1C(=O)/C(=C/c2cccc3ccccc23)SC1=S (stereo not drawn)	4.0	-2.9	91.0*	-39.3	78.2*
O=C1C2C3C=CC(C2C(=O)N1CCCO)C1C2C(=O)N(CCCO)C(=O)C2C31 (stereo not drawn)	1.0	-5.7	62.9*	-7.6	-3.6
Clc1ccc(/C=N/Nc2nc(Cl)nc3ccccc23)cc1	0.0	2.9	-23.5	70.0*	12.7
CC(C)N(Cc1nc(-c2ccccc2)no1)C(=O)c1ccc(Cl)cc1	-3.0	-6.5	16.9	58.7*	-1.9
O=C(c1ccc(OC2CCN(CCc3ccccc3)CC2)cc1)N1CCCC(CO)C1 (stereo not drawn)	-2.0	-11.3	-45.4	-4.5	13.3
O=C(O)/C(=C\c1ccco1)NC(=O)c1cccc2ccccc12	2.0	0.8	-9.9	126.7*	26.9
COc1ccc(Cc2nnc(NC(=O)Cc3cccs3)s2)cc1OC	0.0	63.0	75.8*	-45.9	96.4*
O=C(Nc1nc2ccc([N+](=O)[O-])cc2s1)c1c(F)cccc1F	-4.0	-2.1	-2.9	0.3	11.8
Cc1ccccc1C(=O)Nc1ccc(C(=O)N/N=C/c2ccc(O)c(Br)c2)cc1	1.0	-6.3	-32.4	-33.6	57.7*
COc1cccc(C(=O)Nc2cc(Cl)c(O)c(Cl)c2)c1	nt	-2.7	-55.9	-6.8	98.2*
O=C(Nc1ccc(CN2CCCCC2)cc1)c1sc2ccccc2c1Cl	nt	-2.1	-16.8	-3.7	-6.6
CN(Cc1nc(-c2cccs2)no1)CC1COCCO1 (stereo not drawn)	-2.0	-11.4	-30.4	4.3	3.5
Cn1ncc(C#N)c1NC(=O)c1nn2cccnc2c1Cl	-3.0	2.9	-13.4	-7.7	15.5
CCN1CCCc2cc(CN(CCN3CCOCC3)C(=S)Nc3cccc(C)c3)ccc21	-2.0	11.7	-97.9	-16.1	64.0*
C/C(=N\Nc1nc2c(s1)CCCC2)c1ccccc1	0.0	80.2*[fluorescence artefact?]	20.2	-16.2	27.9
O=C1c2cccnc2C(=O)N1Cc1ccccc1	-3.0	0.4	6.6	-5.3	-41.7
O=C(Nc1ccccc1C(=O)NC(Cc1ccccc1)C(=O)NC1CCCCCC1)c1ccccc1 (stereo not drawn)	4.0	-6.7	-11.7	-14.9	6.5
COCCCN=Cc1c(-c2ccccc2)[nH]n(-c2nc3ccccc3s2)c1=O	nt	-0.7	8.2	-85.8	13.6
O=C(CN1CCN(C(=O)c2cccc(F)c2)CC1)NC1CCCCC1	-1.0	74.5*	21.4	-1.7	5.2
NS(=O)(=O)c1ccc(-c2ccc(/C=C3\C(=O)Nc4cc(Cl)ccc43)o2)cc1	7.0	75.3*	10.5	4.1	63.3*
SMILES	Bim-Mcl-1	14-3-3 Bad inh	Mcl1-Bid inh	p47phox inh	Mcl1-Noxa inh
Cn1c(N)c(C(=O)CSc2nc3ccccc3c(=O)n2Cc2ccccc2)c(=O)n(C)c1=O	nt	66.7	51.8*	-12.0	-90.7
Cc1cc(=O)[nH]c(SCC(=O)c2ccc3c(c2)NC(=O)CO3)n1	nt	3.5	96.8*	-4.4	18.1
COc1cc(/C=N/Nc2nnc3c(n2)[nH]c2ccccc23)ccc1O	0.0	83.1*[fluorescence artefact?]	90.0*	2.9	93.9*
CCC(Sc1nc(N)cc(=O)[nH]1)C(=O)Nc1cc(C)on1 (stereo not drawn)	-2.0	-6.6	-11.7	-0.8	5.8
CCOC(=O)c1c(NC(=O)c2ccccc2N(C)S(=O)(=O)c2ccccc2)sc2c1CCCC2	53.0*	-5.3	-26.0	4.6	8.1
CCCCCCn1c(=O)[nH]c2nc3cc(N)ccc3nc2c1=O	2.0	-2.6	-46.7	-24.0	-123.5
CCC(C)(C)n1nnnc1CN(Cc1ccco1)Cc1cc2cc3c(cc2[nH]c1=O)OCO3	-1.0	nt	-29.1	1.7	0.9
Cc1cc(Sc2nc(NC(C)C)nc(NC(C)C)n2)nc(Cl)n1	3.0	-2.2	-19.9	-4.8	25.6
O=C(C[n+]1ccc2ccccc2c1)c1cccc2ccccc12	3.0	16.8	-30.5	-5.7	24.4
NC1=NC(=O)/C(=C\c2ccco2)S1	nt	21.4	-68.9	-10.8	56.9*
CC12CCC(C(=O)N3CCCc4ccccc43)(OC1=O)C2(C)C (stereo not drawn)	-5.0	-10.4	-13.1	4.2	10.9
COc1cc(/C=N/NC(=O)c2ccc(CN3c4cccc5cccc(c45)S3(=O)=O)cc2)cc(OC)c1O	0.0	91.8*	82.2*	36.3*	72.1*
Cc1ccc(NCC(=O)N/N=C/c2ccncc2)cc1	1.0	-6.9	-69.4	-13.8	12.9
Nc1nc(Nc2ccccc2)nc(NCc2ccco2)c1[N+](=O)[O-]	-5.0	-12.8	-9.5	-12.3	25.3
COc1ccc(C)cc1NC(=O)C(c1ccccc1)N1CCNC(=O)C1 (stereo not drawn)	-1.0	1.0	-8.8	3.0	-6.4
CCN(CCCNC(=O)C1CCC(=O)N1C(C)C)c1cccc(C)c1 (stereo not drawn)	0.0	-9.3	-13.6	-0.1	13.5
O=C(NN1CCOCC1)c1cccc(COc2cccc(Br)c2)c1	0.0	92.7*	-8.6	-1.9	2.9
CC(=O)Oc1cc2c3c(c1)/C(=C1/SC(=S)NC1=O)C(=O)N3C(C)(C)C=C2C	nt	-5.6	-41.1	6.1	51.0*
O=C1NC(=S)N/C1=C/c1cccc([N+](=O)[O-])c1	5.0	6.8	5.8	0.9	4.1
CCCCNC(=O)c1c(N)n(/N=C/c2ccccn2)c2nc3ccccc3nc12	-3.0	81.1*	31.7	10.0	32.4
COC(=O)c1ccc(CSc2nc(-c3ccccc3)cs2)o1	-2.0	-11.0	-3.6	-10.7	79.8*
CCCCNC(=O)CSc1nc2ccsc2c(=O)n1CCCC(=O)NCCc1ccc(S(N)(=O)=O)cc1	0.0	4.6	1.4	31.0*	14.9
CCCCOc1ccccc1NC(=O)CC1SC(=NCC)N(CC)C1=O (stereo not drawn)	-3.0	76.0*	-26.7	12.7	-3.3
COc1ccc2oc(=O)c(-c3csc(Nc4ccc(O)cc4)n3)cc2c1	0.0	16.8	40.0	-30.2	73.0*
Oc1ccc(/C=N/Nc2nc(-c3cccnc3)nc3ccccc23)c(O)c1	nt	82.8*	-10.6	-29.9	84.1*
O=[N+]([O-])c1ccc(S(=O)(=O)N2CCN=C2SCc2cccnc2)cc1	-4.0	-10.5	0.2	-2.8	1.1
